Experimental data reported in PubChem BioAssay AID720541 (National Center for Advancing Translational Sciences (NCATS), 2013).
In all, about 1,300 compounds went through this assay and about 420 (32%) were called active. Inconclusive results (about 32%) are left out. The list shows a part of the results. A number with no mark means an inactive call. Calls follow the shape of the dose curve; as a rule, active = well fitted inhibition curve with a large enough effect; inconclusive = small, poorly fitted or top-dose-only effect; inactive = no such curve, though single readings can be large or run the other way.

The molecules below were run against C-terminal-binding protein 1 (Homo sapiens) (UniProt Q13363) (assay: qHTS for Inhibitors of the Phosphatase Activity of Eya2: Carboxyl-terminal binding protein (CtBP) Counterscreen for Cherry-picked Compounds). Settings: purified protein-protein binding, AlphaScreen, 3 h; series mostly up to 46.1 µM; activity change, negative = inhibition: at the top concentration.
Outline: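 AlphaScreen using 25 nM GST-E1A with 25 nM CtBP-6xHIS; compounds at 2.5 nM–46 uM final, 2 h at room temperature, then donor/acceptor beads (20 ug/mL) for 1 h in the dark. Signal normalized to E1A peptide inhibitor (maximum inhibition) and DMSO.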
% is scaled to controls: 0 for no effect and ±100 for the full control effect; potency is read from the fitted curve at half-maximal effect.
Also: nearly all actives have a fitted effect of over 65% in size.

Row | SMILES | activity change, negative = inhibition [%] | Potency
1 | Nc1nc2cc3ccccc3cc2[nH]c1=O | -9.19 | 
2 | Cc1cccc(C)c1Nc1c(-c2ccccn2)nc2ccccn12 |  | 7.57 µM (active)
3 | Cc1ccccc1-c1cnc(C(O)c2c(C)cccc2C)[nH]1 (configuration not stated) | -9.32 | 
4 | COc1ccc(Nc2nnc(-c3ccc(C(N)=O)cc3)c3ccccc23)cc1 |  | 4.78 µM (active)
5 | O=C(NCc1ccc2c3c(cccc13)C(=O)N2)c1cccs1 | -16.3 | 
6 | O=C(NCc1ccco1)C1CC2CCC1C2 (configuration not stated) | 7.12 | 
7 | CC(C)(C)NC(=O)c1cccc(NC(=O)c2ccc(NC(=O)c3ccco3)cc2)c1 | -15.5 | 
8 | COc1cc(N(C)C)c(OC)cc1/C=C1\C=Cc2ccccc21 |  | 5.36 µM (active)
9 | CC1(C)CC(=O)C(C2C3=C(CC(C)(C)CC3=O)Oc3c(Br)cc(Br)cc32)=C(O)C1 (configuration not stated) |  | 4.78 µM (active)
10 | Oc1[nH]c2ccccc2c1N=Nc1nc2ccccc2s1 | -4.03 | 
11 | COc1ccccc1-n1c(SCC(=O)Nc2cc(C)on2)nc2c(c1=O)SCC2 | -4.85 | 
12 | COc1cc(OC)c(OC)cc1/C=C1\C=Cc2ccccc21 |  | 12 µM (active)
13 | Cc1cc2oc(C(=O)N3CCN(Cc4ccccc4)CC3)c(C)c2cc1C | -17.7 | 
14 | O=C(/C=C/c1ccco1)Nc1ccccc1N1CCCC1 | -24.3 | 
15 | Cc1c(CCC(=O)O)c(=O)oc2c(C)c(OCc3cc4c(cc3Cl)OCO4)ccc12 |  | 13.5 µM (active)
16 | CCC(=O)NC(=S)Nc1ccc(NC(=O)COc2ccc([N+](=O)[O-])cc2)cc1 | -0.724 | 
17 | CCN(CC)c1ccc(NC(=S)NC(=O)c2cccs2)cc1 |  | 10.7 µM (active)
18 | COc1ccc(OC)c(/C=C2\SC(=S)N(NS(=O)(=O)c3ccccc3)C2=O)c1 | -14.7 | 
19 | COc1cccc(N2CCN(c3ccc4nnc(CCC(=O)Nc5cccc(C(C)=O)c5)n4n3)CC2)c1 | 13.8 | 
20 | CCCCn1nc(C(=O)Nc2ccc3c(c2)OCO3)c2ccccc2c1=O |  | 15.1 µM (active)
21 | CCC(=O)N1c2ccc(S(=O)(=O)N3CCN(c4ccc([N+](=O)[O-])cc4)CC3)cc2CC1C (configuration not stated) | -6.96 | 

Row | SMILES | activity change, negative = inhibition [%] | Potency
22 | O=C1c2ccccc2C(=O)c2c(Nc3ccc(CCO)cc3)ccc(O)c21 |  | 6.01 µM (active)
23 | Nc1ccc2c(c1)C(=O)c1cc(N)c(Cl)cc1-2 | -15.7 | 
24 | Cc1ccc(CNC(=O)c2ccc(-n3cccc3)cc2)cc1 | 2.52 | 
25 | COc1ccc(OC)c(Nc2nc(-c3sc(N)nc3C)cs2)c1 |  | 8.49 µM (active)
26 | COc1ccccc1CNC(=O)CSc1ccc(-c2ccccn2)nn1 |  | 8.49 µM (active)
27 | CCN1CCN(c2ncnc3scc(-c4ccc(C)cc4)c23)CC1 | -13.6 | 
28 | CCN(CC)S(=O)(=O)c1cc(OC)ccc1N=Nc1ccc(O)c2ncccc12 | -101 | 
29 | Cn1c(N)c(C(=O)CSc2nnc(NC3CCCCC3)s2)c(=O)n(C)c1=O | -26.8 | 
30 | CCc1ccc2nc3nc(C)cc(C)c3c(N)c2c1 |  | 10.7 µM (active)
31 | COc1cc(NC(=O)CSc2ccc(-c3ccccn3)nn2)cc(OC)c1 |  | 1.9 µM (active)
32 | CCNC(=O)/C(C#N)=C/c1c(N2CCN(c3ccccc3)CC2)nc2c(C)cccn2c1=O |  | 12 µM (active)
33 | COc1ccccc1OCc1ccc(C(=O)Nc2cc(OC)c(OC)c(OC)c2)o1 | -26.1 | 
34 | Cc1oc(-c2ccc(-c3ccccc3)cc2)nc1CN(C)C1CCOC1 (configuration not stated) | -27.8 | 
35 | OC(COc1ccc2cc(Br)ccc2c1)Cn1ccnc1 (configuration not stated) | -3.87 | 
36 | Cc1cc(NC(=O)c2ccccc2F)ncc1NC(=O)c1cccs1 |  | 12 µM (active)
37 | CC(=O)c1ccc(NS(=O)(=O)c2cccc(C(=O)Nc3ccccc3C(=O)O)c2)cc1 |  | 15.1 µM (active)
38 | COc1cc(C(=S)N2CCOCC2)ccc1OC(=O)c1ccc([N+](=O)[O-])cc1[N+](=O)[O-] |  | 10.7 µM (active)
39 | NC(=O)C1CCN(CC(=O)Nc2ccc3c(c2)OCO3)CC1 | 56.5 | 
40 | Cc1c(C(=O)O)cccc1-c1ccc(/C=C2\SC(=O)NC2=O)o1 | -8.25 | 
41 | Brc1ccc(Cn2c(-c3ccc(Br)o3)nc3ccccc32)o1 | -29 | 
42 | Cc1cn2c(nc(=O)c3cccnc32)s1 |  | 12 µM (active)

Row | SMILES | activity change, negative = inhibition [%] | Potency
43 | COc1ccccc1NC(=O)c1ccc(NC(=O)Cc2n[nH]c(=O)c3ccccc23)cc1 | 6.99 | 
44 | C[C@](N)(Cc1ccc(O)c(O)c1)C(=O)O | 8.6 | 
45 | CCOc1cccc(CN2CCC(CCC(=O)NC3CC3)CC2)c1O | 5.16 | 
46 | O=C(Nc1ccc(-c2nc3cccnc3s2)cc1)C1CCCO1 (configuration not stated) | -24.7 | 
47 | COc1ccc(CCn2c(=N)c(C(=O)NCc3ccco3)cc3c(=O)n4ccccc4nc32)cc1OC |  | 9.53 µM (active)
48 | CCN(CC)C(=O)c1ccc(O)c(OC)c1 | 10 | 
49 | Cc1ccc(NC(=O)c2[nH]cnc2C(=O)NN)cc1 |  | 15.1 µM (active)
50 | COc1ccc(/C=C(/C#N)C(=O)Nc2ccc(O)cc2)cc1C(=O)O |  | 6.75 µM (active)
51 | O=C(Nc1nc(-c2ccccn2)cs1)C1CC(=O)N(c2ccc3c(c2)OCCO3)C1 (configuration not stated) |  | 6.01 µM (active)
52 | CCC(=O)NC(c1ccc(OC)c(OC)c1)c1cc(Cl)c2cccnc2c1O (configuration not stated) |  | 1.69 µM (active)
53 | CC1CCC(=NNc2ccc(C(F)(F)F)cc2[N+](=O)[O-])CC1 (configuration not stated) |  | 8.49 µM (active)
54 | CCC(=O)Nc1nc2c(OC)ccc(OC)c2s1 | -9.07 | 
55 | CCOc1cc(C=NNC(=O)c2cccc(S(=O)(=O)N3CCCC3)c2)ccc1O |  | 7.57 µM (active)
56 | O=C(OCC(=O)c1ccc(Cl)cc1Cl)c1ccccn1 |  | 12 µM (active)
57 | CCn1cc(C(=O)N[C@@H](C)C(=O)NCCCn2ccnc2)c(=O)c2cc3c(cc21)OCO3 | -1.17 | 
58 | Cc1nc(S/C(=C\c2ccc(-c3ccc(C(=O)O)c(Cl)c3)o2)C(=O)O)n[nH]1 |  | 13.5 µM (active)
59 | CCOC(=O)C1CCN(C2=C(NS(=O)(=O)c3ccc(Br)cc3)C(=O)c3ccccc3C2=O)CC1 |  | 5.36 µM (active)
60 | CS(=O)(=O)c1ccc(C(=O)Nc2nc(-c3ccco3)c(-c3ccco3)s2)cc1 |  | 13.5 µM (active)
61 | COC(=O)c1c(-c2ccc3ccccc3c2)csc1NC(=O)Cc1ccc(OC)c(OC)c1 | -22.9 | 
62 | Clc1ccc(-c2ccc(CNCc3ccccn3)o2)cc1 |  | 12 µM (active)
